The source of these data is PubChem BioAssay (Tox21).

Molecules are shown by their SMILES. Unmarked numbers belong to inactive results. Results filed as inconclusive are left out. Calls of active or inactive are those of the source. Unless noted, the call rests on the fitted dose curve; in most records, active means well fitted curve in the direction sought with a large enough effect in the repeat runs; inconclusive means weak or mixed curves; inactive means flat fitted curve, though single readings scatter.

Assay [1] can be described thus: qHTS assay to test for compound auto fluorescence at 535 nm (green) in HEK293 cells (AID 720680). Background: In qHTS, concentration-response curves come from the screen itself.
A short description of assay [2]: qHTS assay to test for compound auto fluorescence at 460 nm (blue) in HEK293 cell free culture (AID 720681). The essentials:
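Test compounds were pinned into cell-free culture medium (DMEM with 10% FBS) and fluorescence was read directly at Ex/Em 405/460 nm. Signals were expressed as fluorescence equivalents of triamterene, with DMSO vehicle as control.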

Assay [3] can be described thus: qHTS assay to test for compound auto fluorescence at 535 nm (green) in HEK293 cell free culture (AID 720682). The method in brief: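 Each library compound, or DMSO control, is added by pintool to medium alone, comprising DMEM and 10% FBS. Emission at 535 nm following 485 nm excitation is quantified against fluorescein.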
Assay [4] is described as follows: qHTS assay to test for compound auto fluorescence at 590 nm (red) in HEK293 cell free culture (AID 720683). The method in brief: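 Tox21 10K library compounds were pinned into cell-free DMEM with 10% FBS and fluorescence was read at excitation 540 nm. Activity is expressed as Rose Bengal sodium equivalency.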
Assay [5] can be described thus: qHTS assay to test for compound auto fluorescence at 590 nm (red) in HepG2 cell free culture (AID 720684). The method in brief:
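Readout: intrinsic compound fluorescence at 590 nm emission after 540 nm excitation, scaled to Rose Bengal sodium. Matrix was cell-free MEM with 10% FBS; DMSO vehicle wells served as control.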

A short description of assay [6]: qHTS assay to test for compound auto fluorescence at 460 nm (blue) in HepG2 cell free culture (AID 720685). The method in brief:
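Cell-free plates of MEM plus 10% FBS received 23 nL compound or DMSO vehicle; blue-channel (405/460 nm) intensity scored against triamterene as reference fluorophore.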

A short description of assay [7]: qHTS assay to test for compound auto fluorescence at 535 nm (green) in HepG2 cell free culture (AID 720686).
Assay [8] in a line: qHTS assay to test for compound auto fluorescence at 460 nm (blue) in HepG2 cells (AID 720687). The method in brief:
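Cells (2,000/well in MEM with 10% FBS) attached overnight at 37 C, then were exposed to compound or DMSO for 1 hr at 37 C, 5% CO2. Fluorescence read at Ex/Em 405/460 nm, expressed as triamterene-equivalent signal.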

Assay [9] has as its target Glucocorticoid receptor (Homo sapiens) (UniProt P04150). As to the kind of experiment: qHTS assay to identify small molecule agonists of the glucocorticoid receptor (GR) signaling pathway (AID 720691; active means well fitted activation curve with a large enough effect in the signal ratio in the repeat runs, not every such curve was filed as active; the % refers to the signal ratio). The method in brief: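 Agonist-mode qHTS in HeLa cells stably expressing a glucocorticoid-response-element beta-lactamase reporter. Fluorescence intensity read with FRET substrate (2 h, room temperature) after 18 h compound treatment at 37 C.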

Assay [10] shares this target. As to the kind of experiment: qHTS assay to identify small molecule antagonists of the glucocorticoid receptor (GR) signaling pathway (AID 720692; active means well fitted inhibition curve with a large enough effect in the signal ratio in the repeat runs, not every such curve was filed as active; the % refers to the signal ratio; further: potency means the concentration at half of the fitted maximal effect). The method in brief: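 Inhibition of dexamethasone-driven (5 nM final) beta-lactamase expression was measured in GRE-reporter HeLa cells over 18 h at 37C. Fluorescence was read after 2 h with the B/G FRET substrate at room temperature.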
On the % scale 0 is the no-effect control and ±100 the full control effect.

Chain of Glucocorticoid receptor (Homo sapiens) (P04150 whole entry, looked up): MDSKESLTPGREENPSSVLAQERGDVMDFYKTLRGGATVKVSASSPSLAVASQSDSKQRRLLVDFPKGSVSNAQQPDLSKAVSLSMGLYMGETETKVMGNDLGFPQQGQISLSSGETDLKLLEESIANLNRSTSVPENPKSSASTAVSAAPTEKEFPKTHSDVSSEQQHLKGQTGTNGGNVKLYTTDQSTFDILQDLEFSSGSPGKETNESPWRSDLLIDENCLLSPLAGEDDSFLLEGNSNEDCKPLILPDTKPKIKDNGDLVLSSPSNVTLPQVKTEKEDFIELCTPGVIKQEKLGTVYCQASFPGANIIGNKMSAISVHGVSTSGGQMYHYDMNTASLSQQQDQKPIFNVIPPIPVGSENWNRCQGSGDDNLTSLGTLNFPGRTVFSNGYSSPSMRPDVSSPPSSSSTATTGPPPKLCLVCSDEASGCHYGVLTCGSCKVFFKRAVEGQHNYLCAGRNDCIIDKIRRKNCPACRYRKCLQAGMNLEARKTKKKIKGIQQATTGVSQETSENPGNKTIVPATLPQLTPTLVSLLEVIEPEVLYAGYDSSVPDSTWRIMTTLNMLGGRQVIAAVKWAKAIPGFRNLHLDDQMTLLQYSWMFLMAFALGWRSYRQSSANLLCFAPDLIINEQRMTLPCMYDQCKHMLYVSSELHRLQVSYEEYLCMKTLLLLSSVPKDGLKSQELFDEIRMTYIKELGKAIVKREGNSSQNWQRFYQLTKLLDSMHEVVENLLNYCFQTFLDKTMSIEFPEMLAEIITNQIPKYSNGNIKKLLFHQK

As for `CC1=C(C=O)C(C)(C)CCC1`, the outcome in [1], in assay [3], in [4], in [5] and in assay [7] was inactive. The Potency result in assay [2], in [6], in assay [8], in assay [9] and in assay [10] was “inactive” each time.
Regarding `CC(C)OCC1CO1` (stereo not given), the result in assay [1], in [3], in assay [4], in assay [5] and in [7] was inactive. In addition, the Potency result in [2], in assay [6], in assay [8], in [9] and in assay [10] was “inactive” each time.
Take `COc1cc2c(N3CCN(C(=O)Nc4ccc(OC(C)C)cc4)CC3)ncnc2cc1OCCCN1CCCCC1`: the result in [1], in [3], in assay [4], in assay [5] and in assay [7] was inactive. Also, the Potency result in assay [2], in assay [6], in [8] and in assay [9] was “inactive” each time.
Consider `Cc1nc2ccccc2s1`, for which the compound was called inactive in assay [1], in assay [3], in assay [4], in assay [5] and in [7]. For the same compound, the Potency result in assay [2], in assay [6], in [8], in assay [9] and in assay [10] was “inactive” in each case.
Consider `CCCCC(CC)CNCC(CC)CCCC` (stereo not given), for which the compound was classed as inactive in [1], in assay [3], in [4], in assay [5] and in [7]. For the same compound, the Potency result in assay [2], in [6], in [8] and in assay [9] was “inactive” in each case.
Take `C=CC(C)(O)CCCC(C)CCCC(C)CCCC(C)C` (stereo not given): the call in assay [1], in assay [3], in assay [4], in assay [5] and in [7] was inactive. Moreover, the Potency entry in [2], in assay [6], in assay [8], in [9] and in assay [10] was “inactive” each time.
For the compound `CC#N`, the compound was called inactive in [1], in assay [3], in assay [4], in assay [5] and in assay [7]. Further, the Potency entry in assay [2], in assay [6], in assay [8], in assay [9] and in assay [10] was “inactive” each time.
On to `[O]=[Bi]`, for which, in assay [1], the fluorescence, % of fluorescein is -0.0925% [at 3.72 µM]. Further, the fluorescence, % of fluorescent control in assay [2] is -0.0523% [at 3.72 µM]; in assay [4], -0.241% [at 3.72 µM]; in assay [6], -0.119% [at 3.72 µM]; in assay [8] it was -0.0256% [at 3.72 µM]. Moreover, the activity change in assay [3] was -0.0025% [at 3.72 µM]. For the same compound, the fluorescence, % of Rose Bengal in assay [5] is -0.0278% [at 3.72 µM]. Further, the fluorescence, % of fluorescein control in assay [7] was -0.0086% [at 3.72 µM]. The activation in assay [9] was 0.026% [at 6.9 µM]. Also, the activity change, negative = inhibition in assay [10] was -10.6% [at 7.04 µM].
Regarding `O=C(C(=O)c1ccccc1)c1ccccc1`, the result in [1], in assay [3], in assay [4], in [5] and in [7] was inactive. Also, the Potency result in assay [2], in [6], in assay [8], in assay [9] and in assay [10] was “inactive” throughout.
Regarding `C/C=C/C=C/CCCCCCCO`, the call in [1], in assay [3], in assay [4], in [5] and in assay [7] was inactive. Further, the Potency entry in [2], in assay [6], in assay [8] and in assay [9] was “inactive” throughout. Besides, the Potency in [10] was 38.9 µM (active).
Regarding `CCCC1C(CC)=CC(CC)=CN1c1ccccc1` (stereo not given), the result in assay [1], in assay [3], in [4], in [5] and in assay [7] was inactive. Moreover, the Potency entry in [2], in [6], in [8] and in assay [9] was “inactive” in each case. For the same compound, in assay [10], the Potency is 49 µM (active).
As for `CN1CCN(CCCN2c3ccccc3Sc3ccc(S(=O)(=O)N(C)C)cc32)CC1`, in assay [1], the fluorescence, % of fluorescein was 0.046% [at 18.6 µM]. Further, the fluorescence, % of fluorescent control in [2] was 0.0966% [at 18.6 µM]; in assay [4] it was 0.122% [at 18.6 µM]; in [6], 0.208% [at 18.6 µM]; in assay [8], 0.123% [at 18.6 µM]. Besides, the activity change in assay [3] is 0.0013% [at 18.6 µM]. Moreover, the fluorescence, % of Rose Bengal in assay [5] was 0.748% [at 18.6 µM]. The fluorescence, % of fluorescein control in assay [7] was 0.0675% [at 18.6 µM]. In addition, the Potency result in assay [9] was “inactive”.
As to `C=C(C)C(=O)OCCOC(=O)CC(C)=O`, the compound was called inactive in assay [1], in [3], in assay [4], in assay [5] and in assay [7]. The Potency entry in [2], in assay [6], in [8], in [9] and in [10] was “inactive” each time.
`NC(=O)Nc1ccc(Cl)cc1`: the result in assay [1], in assay [3], in assay [4], in assay [5] and in assay [7] was inactive. Besides, the Potency entry in [2], in assay [6], in [8] and in [9] was “inactive” throughout.
For the compound `CSc1ccc(Oc2ccc(S(N)(=O)=O)cc2CN(C)C)cc1C`, the compound was called inactive in [1], in [3], in assay [4], in [5] and in assay [7]. The Potency entry in assay [2], in assay [6], in [8], in [9] and in assay [10] was “inactive” in each case.
With `CNCCCC1c2ccccc2C=Cc2ccccc21`, the fluorescence, % of fluorescein in [1] was 0.0057% [at 18.6 µM]. The fluorescence, % of fluorescent control was 0.01% [at 18.6 µM] in assay [2], -0.009% [at 18.6 µM] in [4], -0.0014% [at 18.6 µM] in assay [6] and -0.121% [at 18.6 µM] in assay [8]. The activity change in assay [3] was 0.0344% [at 18.6 µM]. Moreover, the fluorescence, % of Rose Bengal in assay [5] was 0.549% [at 18.6 µM]. Besides, the fluorescence, % of fluorescein control in assay [7] is -0.0217% [at 18.6 µM]. The Potency result in [9] and in assay [10] was “inactive” each time.
For `CCC(C)(O)CCC=C(C)C` (stereo not given), the result in assay [1], in assay [3], in assay [4], in [5] and in assay [7] was inactive. For the same compound, the Potency result in assay [2], in assay [6], in assay [8], in assay [9] and in assay [10] was “inactive” each time.
In the case of `O=C(N[C@@H](c1ccccc1)[C@@H]1CCCCN1)c1cccc(C(F)(F)F)c1Cl`, the result in assay [1], in assay [3], in assay [4], in assay [5] and in [7] was inactive. The Potency result in [2], in assay [6], in assay [8] and in [9] was “inactive” in each case.
For `Oc1ccc(Nc2ccccc2)cc1`, the outcome in assay [1], in [3], in [4], in [5] and in [7] was inactive. In addition, the Potency entry in assay [2], in assay [6], in assay [8], in assay [9] and in assay [10] was “inactive” each time.
